TGFb inhibitor: blocks TGF-b signaling | HepG2 CAGA-GFP TGF-b/SMAD3 reporter, GFP fluorescence, 18 h; TGF-beta stimulated, 500 pg/mL final | Potency, µM (highest dose often 46.1 µM), actives largely listed as inhibitors | 410,000 compounds, 1.2% hits | AID 588855; further: nearly all actives have a fitted effect of over 65% in size
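Inhibition was scored as loss of TGF-beta-induced (500 pg/mL final, 18 hours, 37 degrees C) GFP in HEPG2 cells carrying a CAGA-GFP reporter, in DMEM with 1% FBS. Well GFP was summed per cell; Activity was normalised to unstimulated and stimulated DMSO wells, then concentration-response fitting.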
HepG2 tox: counter-screen for TGF-b inhibitors: cytotoxicity in HepG2 cells. HepG2 CAGA-GFP viability, ATP luminescence, 18 h. Potency, µM (series often up to 46.1 µM), usual class: cytotoxic. 410,000 compounds, 0.76% hits. AID 588856
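HepG2 CAGA-GFP cells (1000/well, DMEM with 1% FBS) received compound, then TGF-beta at 500 pg/mL final, and were incubated 18 hours at 37 degrees C. Viability was read by CellTiter-Glo luminescence. Media-only wells were set as complete cell-killing and DMSO as no toxicity.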
TDP1 cell CPT: DT40-hTDP1 cell growth loss with CPT | chicken DT40 Tdp1-/-;hTDP1 cells + 20 nM CPT, ATP luminescence, 48 h | Potency, µM (doses to about 46.2 µM), most hits filed as inhibitors | 420,000 compounds, 12% hits | AID 686979; further: nearly all actives have a fitted effect of over 55% in size
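Chicken DT40 Tdp1-/- cells complemented with human TDP1, 400 cells/well, exposed to compounds plus 20 nM camptothecin for at least 48 h at 37 C; viability read as ATP content by CellTiter-Glo luminescence.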
TDP1 block: inhibitors of human tyrosyl-DNA phosphodiesterase TDP1 | Potency, µM (highest dose often 130 µM), hits mostly inhibitors | 350,000 compounds, 0.28% hits | Q9NUW8 | recombinant TDP1, AlphaScreen DNA substrate cleavage | AID 485290; further: nearly all actives have a fitted effect of over 40% in size
Target sequence (Q9NUW8 whole entry, looked up): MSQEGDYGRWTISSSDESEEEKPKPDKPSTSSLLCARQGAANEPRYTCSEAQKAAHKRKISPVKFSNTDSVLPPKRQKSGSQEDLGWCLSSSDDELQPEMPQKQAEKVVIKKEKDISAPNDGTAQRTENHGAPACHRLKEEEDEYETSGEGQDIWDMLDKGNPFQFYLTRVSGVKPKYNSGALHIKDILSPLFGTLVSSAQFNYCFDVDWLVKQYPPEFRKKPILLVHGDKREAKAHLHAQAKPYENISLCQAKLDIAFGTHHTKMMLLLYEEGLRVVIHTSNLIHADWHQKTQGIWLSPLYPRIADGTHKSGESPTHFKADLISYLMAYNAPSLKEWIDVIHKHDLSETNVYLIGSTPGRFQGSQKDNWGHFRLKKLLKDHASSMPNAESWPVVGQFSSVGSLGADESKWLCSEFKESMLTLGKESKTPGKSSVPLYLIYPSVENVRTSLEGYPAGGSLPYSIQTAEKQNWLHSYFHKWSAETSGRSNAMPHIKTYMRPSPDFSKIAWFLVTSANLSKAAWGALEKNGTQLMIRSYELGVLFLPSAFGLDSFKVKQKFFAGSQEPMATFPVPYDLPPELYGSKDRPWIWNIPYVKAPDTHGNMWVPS
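Compounds were preincubated with Tdp1 (1 nM final) for 15 min at room temperature before substrate (15 nM final) started a 5 min reaction; beads (10 ug/ml final) were then added for 10 min before AlphaScreen detection.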
IL1B secr inh: inflammasome signaling inhibition, IL-1 beta readout. activity change, % at 57.5 µM. THP-1 LPS/ATP IL-1B secretion, AlphaLISA, 16 h; hits give low values. 360,000 compounds, 4.7% hits. AID 743279; in the data active means activity change below about -50%; inconclusive means mostly about -30% to -49%
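Secreted IL-1B measured by AlphaLISA bead assay after 16 h compound exposure of THP-1 cells; compounds (final up to 57.5 uM) added 1 h before LPS (250 ng/mL) and ATP (1.25 mM) stimulation; lower signal means less secretion.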
DT40 TDP1 no CPT: qHTS for Inhibitors of human tyrosyl-DNA phosphodiesterase 1 (TDP1): qHTS in cells in absence of CPT; Potency, µM (highest dose often 46.2 µM), hits mostly inhibitors; 420,000 compounds, 15% hits; AID 686978, 2013; DT40 Tdp1-/- hTDP1 cells, no CPT, ATP luminescence, 48 h; further: nearly all actives have a fitted effect of over 55% in size
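Chicken DT40 Tdp1-/- cells stably complemented with human TDP1 were seeded at 400 cells/well with DMSO in place of 20 nM camptothecin. After compound pinning, cells grew at least 48 hr at 37 °C; viability read by CellTiter-Glo luminescence.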
Hits are given with their value; - = inactive; ? = inconclusive; . = not tested or not shown; [ ] = remark or other dose. In the library only some 18% were active in any assay of this set; here they are far more common. Unless noted, the call rests on the fitted dose curve; in most records, active means well fitted curve in the direction sought with a large enough effect; inconclusive means small, poorly fitted or top-dose-only effect, or another doubt; inactive means no such curve, though single readings can be large; an effect the other way counts as inactive or inconclusive.

SMILES	TGFb inhibitor	HepG2 tox	TDP1 cell CPT	TDP1 block	IL1B secr inh	DT40 TDP1 no CPT
Cc1c(C(c2cccc(Br)c2)c2c(C)n(C)n(-c3ccccc3)c2=O)c(=O)n(-c2ccccc2)n1C	-	-	-	-	-	-
COc1ccc(Cn2c(SCc3cc(C)ccc3C)nc3cc(OC)c(OC)cc3c2=N)cc1	-	10µM	8.2µM	-	-96	7.3µM
CCOC(=O)c1cnc2c(ccc3ccccc32)c1Nc1ccc(OCC)cc1	-	-	?	-[12.3 µM]	.	-
COCCn1c(SCC(=O)Nc2cccc(OC)c2)nc2c(oc3ccccc32)c1=O	-	-	5.8µM	-	-	7.3µM
O=C(Nc1ccc(OC(F)F)cc1)c1cc(S(=O)(=O)N2CCOCC2)ccc1N1CCCC1	?	-	?	.	-	-
O=C(Cc1c(F)cccc1Cl)Nc1cccc(S(=O)(=O)NC2=NCCCCC2)c1	-	-	-	.	-	-
COc1cc(-c2[nH]ncc2CN2CCN(Cc3cccs3)CC2)cc(OC)c1OC	-	-	18µM	-	-	21µM
CCCn1c(=S)[nH]c2cc(C(=O)N3CCN(C4CCCCC4)CC3)ccc2c1=O	-	-	?	-	-	?
Cc1ccc(NS(=O)(=O)c2cccc(C(=O)NCC(c3cccs3)N(C)C)c2)cc1 (stereo not drawn)	-	-	16.4µM	-	-	?
CN(C)S(=O)(=O)c1cccc(NC(=O)c2cc(-c3cccs3)nc3ccccc23)c1	-	-	?	-	-	10.3µM
CC(=O)n1cc([C@@H]2C=C(C(=O)NCc3ccccc3)O[C@H](OCc3ccc(CO)cc3)C2)c2ccccc21	?	-	7.3µM	.	?	9.2µM
COc1ccc(-c2ccc(C(=O)NCc3ccc(C(F)(F)F)cc3)c3occc23)c(C)c1	-	-	18µM	.	-	16µM
CC(C)=CCC/C(C)=C/CO/N=C1/C[C@@H](O)[C@@H](O)[C@@H]2[C@@H]3C(=O)N(Cc4ccc5c(c4)OCO5)C(=O)[C@H]3CC[C@@H]12	.	.	.	-[21 µM]	.	.
Cc1cccc(-c2ccc3c(c2)C2CC3CCN2Cc2ccc3c(c2)OCO3)c1 (stereo not drawn)	?	-	?	.	-	?
Cc1cc(S(=O)(=O)Nc2ccc3ccccc3c2)c(C)s1	?	-	10µM	-	-	11.2µM
Cc1cccc(C(=O)Nc2cc(-c3nc4cccnc4s3)ccc2C)c1	-	-	?	-	.	?
CNc1oc(/C=C/c2ccccc2)nc1C#N	-	-	-	-	-	-
O=C(Nc1ccccc1)Nc1cccc(C(F)(F)F)c1	-	-	?	-	-	?
COc1ccc(S(=O)(=O)N2CCCC2CNC(=O)C(=O)NCc2ccc(C)cc2)cc1 (stereo not drawn)	-	-	?	-	-	16.4µM
COCc1cc(CN2CCN(C)CC2)c(O)c2ncccc12	-	-	4.11µM	-	-	3.26µM
O=C(NCc1cccnc1)c1ccc2sc([C@@H]3O[C@H](CO)[C@H](O)[C@H](O)[C@H]3O)nc2c1	-	-	-	.	-	-
Cc1cccc(C2=NN(c3ccccc3)[C@H](CO)[C@H]2c2ccc(Cl)cc2)c1	?	-	?	-	-	?
Cc1ccc2c(c1)c(=O)c(C(=O)c1ccc3c(c1)OCO3)cn2Cc1ccc(Cl)cc1	-	-	?	-	.	16.4µM
CCc1nnc(NC(=O)c2ccc(Cl)c(S(=O)(=O)N3CCc4ccccc43)c2)s1	?	-	-	-	-	-
COc1cccc(Nc2sc(C(=O)c3ccc(F)cc3)c(N)c2C(=O)NCc2ccc(C)cc2)c1	14µM	-	4.1µM	-	.	5.2µM
SMILES	TGFb inhibitor	HepG2 tox	TDP1 cell CPT	TDP1 block	IL1B secr inh	DT40 TDP1 no CPT
CC1CCc2c(sc(NC(=O)COc3ccccc3)c2C(=O)Nc2ccccc2Cl)C1 (stereo not drawn)	-	-	-	-[12.3 µM]	.	-
COc1ccc(-c2nc3ccc(C(=O)NCc4ccccc4)cc3nc2-c2ccc(OC)cc2)cc1	-	-	?	-	.	15µM
Cc1cc(C)cc(S(=O)(=O)N2CCN(c3nc(-c4cccs4)nc4ccccc34)CC2)c1	.	.	?	-	.	?
Cc1cn2c(=O)c(S(=O)(=O)Nc3ccc(F)cc3F)c(C)nc2s1	-	-	-	-	.	?
COc1cccc(C(=O)Nc2nc(-c3ccc(S(=O)(=O)N4CCOCC4)cc3)cs2)c1	-	-	20.6µM	-	?	11.6µM
C/C(=N/N=C1/NC(=O)CC(C(=O)Nc2ccccc2)S1)c1cccs1 (stereo not drawn)	-	-	-	-	-	-
C=CCN(CC=C)C(=S)NC(=O)c1ccc(-c2ccccc2)cc1	-	-	5.8µM	-	-	6.51µM
CSc1ccc(CN2CCC2(C)C(=O)NC2CCc3ccccc32)cc1 (stereo not drawn)	?	-	?	.	-	16µM
CCOC(=O)c1[nH]c(C)c(C(=O)Nc2cccc(Cl)c2C)c1C	-	-	10.3µM	-	-	16.4µM
COc1ccccc1CNc1nc(NCc2ccccc2F)c2sccc2n1	13µM	-	2.9µM	.	-83	4.1µM
COc1ccc(-c2cc(C(=O)NCc3ccco3)c3ccccc3n2)cc1	-	-	?	.	-	?
CC1CCN(Cc2nnnn2CCCC(=O)N(C)C(C)c2ccccn2)CC1 (stereo not drawn)	-	-	-	-	-	-
CCN(CC)c1ccc(NC(=O)c2cccc(OC)c2)c(C)c1	-	-	29.1µM	-	-	?
C=CC[n+]1c(-c2ccc(Cl)cc2Cl)csc1Nc1c(C)n(C)n(-c2ccccc2)c1=O	?	-	5.2µM	-	-80	3.7µM
Cc1ccc(OC2CCN(C(=O)[C@H]3O[C@@H](n4ccc(=O)[nH]c4=O)[C@H](O)[C@@H]3O)CC2)cc1	-	-	-	.	-	?
COc1cccc(NC(=O)c2ccc(-n3cnnn3)cc2)c1	-	-	-	-	-	-
C/C(=N/NC(=O)CN(c1ccccc1)S(=O)(=O)c1ccccc1)c1ccccc1O	7.1µM	5.6µM	18µM	.	-	9.2µM
COc1ccc(CC(=O)Nc2cccc(-c3nnc(-c4ccccc4)o3)c2)cc1OC	?	-	5.8µM	-	-72.3	2.31µM
CC1=C(C(=O)Nc2cccc(C(=O)NC3CCCCC3C)c2)SCCO1 (stereo not drawn)	-	-	16.4µM	-	-	?
Cc1ccc(C(C)C)c(OCC(=O)NC(=S)Nc2ccccc2N2CCOCC2)c1	-	-	23µM	-	-	16µM
